Assay outcomes (PubChem)
AmpC inh detg: qHTS Inhibitors of AmpC Beta-Lactamase (assay with detergent) | P00811 | AID 485294, 2010 | AmpC hydrolysis of nitrocefin, absorbance 480 nm, 0.01% Triton | Potency, µM (top dose mostly 114 µM), inactives show at the top dose activity change, negative = inhibition, usual class: inhibitors | 370,000 compounds, 0.041% hits;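 also: 0% = no-compound wells and -100% = no-enzyme wells; nearly all actives have a fitted effect of over 25% in size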
Target sequence (P00811 whole entry, looked up): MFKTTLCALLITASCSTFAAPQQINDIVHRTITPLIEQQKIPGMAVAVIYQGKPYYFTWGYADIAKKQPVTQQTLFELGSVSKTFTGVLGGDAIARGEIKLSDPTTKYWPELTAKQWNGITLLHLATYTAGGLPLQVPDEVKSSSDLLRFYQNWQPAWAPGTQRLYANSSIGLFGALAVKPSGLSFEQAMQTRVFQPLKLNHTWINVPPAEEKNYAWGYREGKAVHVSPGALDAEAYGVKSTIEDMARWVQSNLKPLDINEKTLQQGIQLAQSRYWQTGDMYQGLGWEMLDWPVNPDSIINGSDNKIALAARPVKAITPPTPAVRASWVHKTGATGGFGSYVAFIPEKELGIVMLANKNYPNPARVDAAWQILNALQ
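20 mM phosphate pH 7.0 + 0.01% (detergent screen) or 0.0001% Triton X-100; 5.3 nM AmpC reagent; cpd preinc 15 min RT; nitrocefin (800 uM stock) to start; A480 q20 s × 4 min; Activity was normalised to no-enzyme and no-compound control wells.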
NS1 function inh: qHTS Assay for Inhibitors of Influenza NS1 Protein Function; Potency, µM (doses to about 46.1 µM), for inactives: at the top dose activity, positive = more growth; 270,000 compounds, 0.4% hits; AID 2326, 2010; calls by dose curve; also: actives are rising curves; nearly all actives have a fitted effect of over 50% in size
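A cell-based growth assay was used: compounds that relieve NS1-induced slow growth of budding yeast raise OD600. Assay medium was yeast nitrogen base with ammonium sulphate and -URA supplement, pH 6.0, with 2% galactose.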
AmpC inh no detg: qHTS Inhibitors of AmpC Beta-Lactamase (assay without detergent); 330,000 compounds, 0.52% hits; Potency, µM (titrated, usually from 57.1 µM), for the others: at the highest dose activity change, negative = inhibition, usual class: inhibitors; AID 485341, 2010; P00811; AmpC nitrocefin hydrolysis, absorbance 480 nm, 0.0001% Triton;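 also: plate controls were no compound for no effect and no enzyme for full effect; nearly all actives have a fitted effect of over 20% in size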
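20 mM phosphate pH 7.0 + 0.01% (detergent screen) or 0.0001% Triton X-100; 5.3 nM AmpC reagent; cpd preinc 15 min RT; nitrocefin (800 uM stock) to start; A480 q20 s × 4 min; Activity was normalised to no-enzyme and no-compound control wells.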
SARS PLP yeast: qHTS of Yeast-based Assay for SARS-CoV PLP | S. cerevisiae expressing SARS-CoV PLpro, growth rescue | Potency, µM (titrated, usually from 32.9 µM), for the others: at the top dose activity, positive = growth rescue, actives largely listed as activators | 330,000 compounds, 0.19% hits; calls by dose curve; also: 0% is about no effect; nearly all actives have a fitted effect of over 55% in size
Giardia FBPA inh-1: qHTS Assay for Inhibitors of Fructose-1,6-bisphosphate Aldolase from Giardia Lamblia; A8B2U2; 290,000 compounds, 0.71% hits; purified Giardia FBPA; AID 2451, 2010; Potency, µM (titrated, usually from 59.6 µM), for inactives: at the top dose activity, negative = inhibition, most hits filed as inhibitors; also: % is scaled to controls: 0 for no effect and ±100 for the full control effect; nearly all actives have a fitted effect of over 55% in size
Target sequence (A8B2U2 whole entry, looked up): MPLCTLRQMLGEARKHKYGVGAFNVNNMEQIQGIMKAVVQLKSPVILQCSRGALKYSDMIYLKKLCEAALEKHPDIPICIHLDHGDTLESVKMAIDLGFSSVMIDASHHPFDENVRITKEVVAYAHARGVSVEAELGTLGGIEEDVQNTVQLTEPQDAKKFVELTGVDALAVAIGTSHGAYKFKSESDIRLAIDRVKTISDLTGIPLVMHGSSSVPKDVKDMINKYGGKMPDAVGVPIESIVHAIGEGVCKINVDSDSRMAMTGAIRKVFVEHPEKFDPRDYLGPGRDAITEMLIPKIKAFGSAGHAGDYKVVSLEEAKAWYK
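Giardia FBPA (40 nM reagent) was preincubated 10 min at RT with compound (up to 57.5 uM final), then substrate plus GAPDH/TPI/NAD/arsenate coupling system with diaphorase/resazurin was added; resorufin fluorescence (525/598 nm) was read after 20 min.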
Giardia growth: qHTS Assay for Inhibitors of Fructose-1,6-bisphosphate Aldolase from Giardia Lamblia: Giardia lamblia growth inhibition; Giardia lamblia trophozoite growth inhibition; Potency, µM (highest dose often 57.5 µM), for the others: top-dose activity change, negative = inhibition, actives largely listed as inhibitors; shares compounds with Giardia FBPA inh-1; 1,500 compounds, 5% hits;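 also: trophozoites exposed to compound for 48 h at 37 °C; % is scaled to controls: 0 for no effect and ±100 for the full control effect; nearly all actives have a fitted effect of over 70% in size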
Mammal cell tox: qHTS Assay for Inhibitors of Fructose-1,6-bisphosphate Aldolase from Giardia Lamblia: Mammalian cellular toxicity; shares compounds with Giardia FBPA inh-1; mammalian cell viability counter-screen, qHTS; Potency, µM (doses to about 57.5 µM), for inactives: top-dose viability change, negative = toxicity, actives largely listed as inhibitors; 1,500 compounds, 4% hits;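 also: Chinese hamster ovary cells used as mammalian cytotoxicity surrogate; viability measured as cellular ATP by luminescence; compound exposure lasted 48 h before reading; % is scaled to controls: 0 for no effect and ±100 for the full control effect; nearly all actives have a fitted effect of over 60% in size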
Giardia FBPA inh-2: qHTS Assay for Inhibitors of Fructose-1,6-bisphosphate Aldolase from Giardia Lamblia: Primary screen confirmation. shares compounds with Giardia FBPA inh-1. 1,500 compounds, 5% hits. purified Giardia aldolase enzyme activity, qHTS. Potency, µM (titrated, usually from 57.5 µM), for the others: at the top dose activity change, negative = inhibition, most hits filed as inhibitors; also: % is scaled to controls: 0 for no effect and ±100 for the full control effect; nearly all actives have a fitted effect of over 45% in size
Rabbit aldolase: qHTS Assay for Inhibitors of Fructose-1,6-bisphosphate Aldolase from Giardia Lamblia: Rabbit FBPA Selectivity | shares compounds with Giardia FBPA inh-1 | Rabbit muscle FBPA enzyme inhibition, selectivity counter-screen | Potency, µM (doses to about 57.5 µM), for the others: at the highest dose activity, negative = inhibition, most hits filed as inhibitors | 1,500 compounds, 4% hits | AID 2794, 2010; also: % is scaled to controls: 0 for no effect and ±100 for the full control effect; nearly all actives have a fitted effect of over 60% in size
GAPDH coupling: qHTS Assay for Inhibitors of Fructose-1,6-bisphosphate Aldolase from Giardia Lamblia: Coupling assay counterscreen confirmation | shares compounds with Giardia FBPA inh-1 | GAPDH coupling enzyme counterscreen, biochemical, qHTS | Potency, µM (doses to about 57.5 µM), inactives show top-dose activity change, negative = inhibition, usual class: inhibitors | 1,500 compounds, 6% hits; also: % is scaled to controls: 0 for no effect and ±100 for the full control effect; nearly all actives have a fitted effect of over 55% in size
* hit, by the source's call; ? = inconclusive; / = no result given; [ ] = remark or other dose. In the library only some 1.4% were active in any assay of this set; here they are far more common. Unless noted, calls follow the shape of the dose curve; as a rule, active = well fitted curve in the direction sought with a large enough effect; inconclusive = small, poorly fitted or top-dose-only effect, or another doubt; inactive = no such curve, though single readings can be large; an effect the other way counts as inactive or inconclusive. Potency is read from the fitted curve at half-maximal effect.

SMILES | AmpC inh detg | NS1 function inh | AmpC inh no detg | SARS PLP yeast | Giardia FBPA inh-1 | Giardia growth | Mammal cell tox | Giardia FBPA inh-2 | Rabbit aldolase | GAPDH coupling
N#C/C(=C/c1ccco1)C(N)=S | -11% | 10% | -40% | -1% | 16µM* | ? | 6% | 2% | 2% | 6%
N#Cc1ccc2c(c1)C[C@]1(c3ccsc3)Oc3c(c(=O)oc4ccc(F)cc34)C2O1 | ? | 15% | ? | -18%[6.58 µM] | -23%[12.9 µM] | / | / | / | / | /
CCc1nnc(NC(=O)CN2CCN(S(C)(=O)=O)CC2)s1 | -11% | 4% | -9% | -5% | ? | / | / | / | / | /
Cc1n[nH]c(=O)nc1N/N=C/c1ccc(O)c([N+](=O)[O-])c1 | ? | 2% | -13% | 6% | 18µM* | 14µM* | 10% | -11% | -15% | -6%
CCC(C)[C@H](NC(=O)[C@@H]1Cc2ccccc2CN1)C(=O)NCc1ccc(OC)cc1 (stereo not given in full) | -15% | -9% | -8% | -3% | 14µM* | -30% | 14% | 8% | 2% | 11%
Cc1ccc(C)c(NC(=O)CSc2n[nH]c(-c3ccncc3)n2)c1 | -1% | 4% | 2% | 2% | -13% | / | / | / | / | /
CCc1nnc(NC(=O)CN2CCCC(C)C2)s1 (stereo not given) | -11% | 3% | -13% | 1% | 4µM* | -8%[10.4 µM] | 16% | 3% | 4% | 15%
Cc1ccc2oc(=O)c(/C=C(\O)c3ccco3)nc2c1 | 4% | 0% | -20% | -1% | 20µM* | 12% | 8% | -17% | 1% | -2%
Cc1ccc(NC(=S)Nc2cccc3cnccc23)cc1C | 1% | -1% | -22% | 2% | ? | / | / | / | / | /
CCS(=O)(=O)N1CCN(Cc2ccncc2)CC1 | -12% | 5% | -10% | 4% | 14µM* | 14% | 12% | 7% | 4% | 17%
Cc1cc(NC(=O)CC#N)n(-c2nc3ccccc3[nH]2)n1 | 2% | 3% | -53% | 0% | 16µM* | -8% | -16% | 0% | 3% | 7%
Cc1ccccc1C(=O)c1cccn1CC(=O)NCCCN1CCc2ccccc2C1 | -5% | / | 149% | 2% | 16µM* | ? | -12% | 9% | 10% | 6%
CCOC(=O)N1CCN(CC(=O)Nc2nnc(C(F)(F)F)s2)CC1 | -12% | ? | -16% | -2% | 5µM* | ? | -6% | 7% | 6% | -10%
COc1ccc(OCC(=O)Nc2ccc(C)c(S(=O)(=O)N(C)C)c2)cc1 | -1% | / | -34% | -1% | 1% | / | / | / | / | /
COC(=O)c1cc(NC(=O)Cn2ncc3c([nH]c4ccccc43)c2=O)cc(C(=O)OC)c1 | -1% | / | / | / | / | / | / | / | / | /
CC(C)OC(=O)c1c(N)n(Cc2ccco2)c2nc3ccccc3nc12 | -12% | 7% | -16% | 8% | ? | / | / | / | / | /
O=C(NNC(=O)c1cc2ccccc2cc1O)Nc1ccc(Br)cc1 | ? | -6% | ? | -4% | 11% | / | / | / | / | /
CC(C)(C)N(CC#CCC(O)(c1ccccc1)c1ccccc1)CCO | 6% | -1% | 0% | 0% | 20µM* | -6% | -3% | -2% | 12% | 9%
CC(C)c1c(O)c(-c2cc3c(c(C(C)C)c2O)CCC2C(C)(C)CCC[C@@]32C)cc2c1CCC1C(C)(C)CCC[C@@]21C (stereo not given in full) | / | / | / | / | 10% | / | / | / | / | /
COc1ccc(CNCc2cc3c(cc2[N+](=O)[O-])OCO3)cc1 | 3% | 7% | -20% | 15% | 13µM* | ? | -4% | -14% | -7% | 1%
Cc1cc(C)cc(NCc2cc3c(cc2[N+](=O)[O-])OCO3)c1 | 0% | -16% | -38% | -18% | -13% | / | / | / | / | /
Cc1cc(NC(=O)c2ccccc2)n(-c2nc3ccccc3[nH]2)n1 | ? | / | -28%[11.4 µM] | 1% | -22% | / | / | / | / | /
COc1ccc(N/C=C2\CCOC2=O)cc1 | -17% | 2% | -13% | 4% | -6% | / | / | / | / | /
Cc1cccnc1NC(=S)NC(=O)c1cncc(Br)c1 | -8% | 3% | -20% | 1% | 10µM* | -2%[38.3 µM] | -8% | 0% | -6% | -1%
COc1cc(Br)c(CNc2cc(C)ccc2C)cc1OC | -19% | -27% | 31% | 2% | 20µM* | -19% | -3% | -3% | 7% | 6%
O=C(/C=C/c1ccc([N+](=O)[O-])cc1)NNC(=O)C1CC1 | 1% | / | -9% | -6% | 6% | / | / | / | / | /
CCc1nn(C)c(-c2n[nH]c(=S)n2N)c1Cl | -7% | 1% | -10% | 5% | ? | / | / | / | / | /
CCn1c(=O)c(C(=O)CN(C)Cc2cccc(OC)c2OC)c(N)n(Cc2ccccc2)c1=O | ? | -3% | 2% | 3% | 16µM* | 34% | -7% | 2% | 4% | -9%
COc1cccc(CN2CCNCC2)c1 | -4% | 14% | -2% | 9% | 3.5µM* | ? | -2% | 8% | 3% | 7%
O=c1c2ccccc2nc(/C=C/c2ccc3c(c2)OCO3)n1CCCO | -2% | -7% | 113% | 0% | 0% | / | / | / | / | /
